40 sequences from the OligoGym collection can be followed below.
Further: reference of the scale not given here.

The first assay concerns the target MON2. As to the kind of experiment: pooled miR-30 sensor sort-seq; sequence = guide strand. The following applies: shRNA.
TTCTTCAAGACTATTCTCCATT registered a sensor-assay potency score (higher = more potent) of -0.51.
Turning to AACATCTACAACTATTTGCAGG, the sensor-assay potency score (higher = more potent) was -1.11.
The same measure, in the same setting: the same measure for TAGTGTTGAAGATCCTTGCTAC: 0.514; for TACAATATCACGAAAAACCTTG: -0.21; for TAAACTAATATTGAGTTCTTGG: -0.234.

The target in another assay is MOV10. The description is as above. The conditions noted are these: shRNA.
TTGAAGGTAAAGTTCACCTTGA: the sensor-assay potency score (higher = more potent) was found to be 0.564.
Same read-out and setting: the figure for TAACGTGACAGTCTTGCCGGTG is -0.472; for TATTCCTGCAGCTTCTTCTTGG it is 0.321.
On to TTGTACAGGGAGTTGTAGGTGA, for which the sensor-assay potency score (higher = more potent) is 0.0022.
The same measure, in the same setting: the same measure for TTCAGGTAGGAAGTCACTGTGG: -0.627; for TTTCTTTACAGAACTCCAGGAA: -0.0759; for TTGAGTTTCACATCTGAGGGCA: 0.674.
On the same count and under the same terms, the same measure for TTGATCTCTGCGATCTCCTTAG: -0.607.
Turning to TTCTTCTACTGAACCCACCTTC, the sensor-assay potency score (higher = more potent) was -0.0526.
Same read-out and setting: the figure for AAGCTGATCTTGAAGTCGCGGT is 0.0595; for TTCACCTTGAAGGTCAGCCCAT it is -0.593.
On to TTAATTGCCTCCACTAACGTGA, for which the sensor-assay potency score (higher = more potent) is 0.283.

For another assay, the target named is MPDU1. Described as above. The following applies: shRNA.
As for ATGCTGTAGACCATGGTCCCAG, the sensor-assay potency score (higher = more potent) was -1.15.
With TTACACAGCTGGAAATTGCTGC, the sensor-assay potency score (higher = more potent) was found to be 0.224.
TTTCTAAGGATCTGGATCCATC had a sensor-assay potency score (higher = more potent) of -1.09.
For the sequence TAGTGCATGACCAGGAAGCAGA, the sensor-assay potency score (higher = more potent) was -0.943.
The same measure, in the same setting: the same measure for TCCTCTGTAGTGCATGACCAGG: -1.87.
TAATAGTACATGTACAGGGCTT returned a sensor-assay potency score (higher = more potent) of -0.0728.
For TTGGTCGTAGCATTTCTCAGGT, the sensor-assay potency score (higher = more potent) stood at 0.125.
Sequence TTTCACAGTCTGTCCTCTGTAG showed a sensor-assay potency score (higher = more potent) of 0.208.
TTTCTCAGGTAAAAGAATCGGC gave a sensor-assay potency score (higher = more potent) of 0.459.
The same measure, in the same setting: the same measure for TTCCACTAAAAGAAAACCCTGG: 0.439; for TGAATGGAAGTGAAGATTCGGG: -0.586.
Still for that read-out and setting: the figure for TAAAAGAATCGGCACGAGCAGC is -0.833.

The target of another assay is MPG. The description is as above. The following applies: shRNA.
TAGCTGGTCGCTGCTTCTTTTG showed a sensor-assay potency score (higher = more potent) of -2.15.
Consider AAGAACTCCAACCCCAGTCGGG, for which the sensor-assay potency score (higher = more potent) is -0.896.
Regarding TGCTCTAGCTGGTCGCTGCTTC, the sensor-assay potency score (higher = more potent) is -0.856.
On the same count and under the same terms, the same measure for TGGTCGAAGAACTCCAACCCCA: -1.62; for TCATGCAGAAGTACATGCCGTA: 0.083; for TTCTTTTGCCCCATCCGTCGGC: -0.549.
Regarding TTCATGCAGAAGTACATGCCGT, the sensor-assay potency score (higher = more potent) was -0.872.
On the same count and under the same terms, the same measure for TAAATGATGTACACGTACAGGG: -0.261.
Same read-out and setting: the figure for TCGACCACACTGACCCAGGGGC is -0.746; for TACAGCTTCATCCTGTGCCAGG it is -1.03; for TCTGTCGACCACACTGACCCAG it is -0.682.
